HP1b binding inh – blocks HP1-beta chromodomain binding to methylated histone tails. P83916. AlphaScreen HP1-beta / biotin-H3K9me3 peptide binding. Potency, µM (top dose mostly 114 µM), for inactives: at the highest dose activity change, negative = inhibition, most hits filed as inhibitors. 0.56% of 390,000 active. AID 540317; also: nearly all actives have a fitted effect of over 70% in size
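AlphaScreen: HP1-beta (50 nM) preformed 30 min with biotin-H3(1-18)K9me3 peptide (50 nM) in PBS pH 7.4, 0.01% Tween-20. Compound added for 30 min at RT, then streptavidin donor/nickel chelate acceptor beads (10 ug/mL) for 30 min.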
JMJD2A Tudor – blocks the human JMJD2A Tudor domain | AlphaScreen JMJD2A-Tudor / H3K4me3 peptide binding | Potency, µM (top dose mostly 114 µM), for the others: top-dose activity change, negative = inhibition, hits mostly inhibitors | 4.4% of 390,000 active; also: % is scaled to controls: 0 for no effect and ±100 for the full control effect; nearly all actives have a fitted effect of over 50% in size
BAZ2B inh – BAZ2B (human) inhibition; Q9UIF8; Potency, µM (doses to about 114 µM), without a hit: at the highest dose activity change, negative = inhibition, hits mostly inhibitors; 4.4% of 360,000 active; AlphaScreen BAZ2B-H3K14Ac peptide displacement; AID 504333; also: % is scaled to controls: 0 for no effect and ±100 for the full control effect; nearly all actives have a fitted effect of over 60% in size
Target sequence (Q9UIF8 whole entry, looked up): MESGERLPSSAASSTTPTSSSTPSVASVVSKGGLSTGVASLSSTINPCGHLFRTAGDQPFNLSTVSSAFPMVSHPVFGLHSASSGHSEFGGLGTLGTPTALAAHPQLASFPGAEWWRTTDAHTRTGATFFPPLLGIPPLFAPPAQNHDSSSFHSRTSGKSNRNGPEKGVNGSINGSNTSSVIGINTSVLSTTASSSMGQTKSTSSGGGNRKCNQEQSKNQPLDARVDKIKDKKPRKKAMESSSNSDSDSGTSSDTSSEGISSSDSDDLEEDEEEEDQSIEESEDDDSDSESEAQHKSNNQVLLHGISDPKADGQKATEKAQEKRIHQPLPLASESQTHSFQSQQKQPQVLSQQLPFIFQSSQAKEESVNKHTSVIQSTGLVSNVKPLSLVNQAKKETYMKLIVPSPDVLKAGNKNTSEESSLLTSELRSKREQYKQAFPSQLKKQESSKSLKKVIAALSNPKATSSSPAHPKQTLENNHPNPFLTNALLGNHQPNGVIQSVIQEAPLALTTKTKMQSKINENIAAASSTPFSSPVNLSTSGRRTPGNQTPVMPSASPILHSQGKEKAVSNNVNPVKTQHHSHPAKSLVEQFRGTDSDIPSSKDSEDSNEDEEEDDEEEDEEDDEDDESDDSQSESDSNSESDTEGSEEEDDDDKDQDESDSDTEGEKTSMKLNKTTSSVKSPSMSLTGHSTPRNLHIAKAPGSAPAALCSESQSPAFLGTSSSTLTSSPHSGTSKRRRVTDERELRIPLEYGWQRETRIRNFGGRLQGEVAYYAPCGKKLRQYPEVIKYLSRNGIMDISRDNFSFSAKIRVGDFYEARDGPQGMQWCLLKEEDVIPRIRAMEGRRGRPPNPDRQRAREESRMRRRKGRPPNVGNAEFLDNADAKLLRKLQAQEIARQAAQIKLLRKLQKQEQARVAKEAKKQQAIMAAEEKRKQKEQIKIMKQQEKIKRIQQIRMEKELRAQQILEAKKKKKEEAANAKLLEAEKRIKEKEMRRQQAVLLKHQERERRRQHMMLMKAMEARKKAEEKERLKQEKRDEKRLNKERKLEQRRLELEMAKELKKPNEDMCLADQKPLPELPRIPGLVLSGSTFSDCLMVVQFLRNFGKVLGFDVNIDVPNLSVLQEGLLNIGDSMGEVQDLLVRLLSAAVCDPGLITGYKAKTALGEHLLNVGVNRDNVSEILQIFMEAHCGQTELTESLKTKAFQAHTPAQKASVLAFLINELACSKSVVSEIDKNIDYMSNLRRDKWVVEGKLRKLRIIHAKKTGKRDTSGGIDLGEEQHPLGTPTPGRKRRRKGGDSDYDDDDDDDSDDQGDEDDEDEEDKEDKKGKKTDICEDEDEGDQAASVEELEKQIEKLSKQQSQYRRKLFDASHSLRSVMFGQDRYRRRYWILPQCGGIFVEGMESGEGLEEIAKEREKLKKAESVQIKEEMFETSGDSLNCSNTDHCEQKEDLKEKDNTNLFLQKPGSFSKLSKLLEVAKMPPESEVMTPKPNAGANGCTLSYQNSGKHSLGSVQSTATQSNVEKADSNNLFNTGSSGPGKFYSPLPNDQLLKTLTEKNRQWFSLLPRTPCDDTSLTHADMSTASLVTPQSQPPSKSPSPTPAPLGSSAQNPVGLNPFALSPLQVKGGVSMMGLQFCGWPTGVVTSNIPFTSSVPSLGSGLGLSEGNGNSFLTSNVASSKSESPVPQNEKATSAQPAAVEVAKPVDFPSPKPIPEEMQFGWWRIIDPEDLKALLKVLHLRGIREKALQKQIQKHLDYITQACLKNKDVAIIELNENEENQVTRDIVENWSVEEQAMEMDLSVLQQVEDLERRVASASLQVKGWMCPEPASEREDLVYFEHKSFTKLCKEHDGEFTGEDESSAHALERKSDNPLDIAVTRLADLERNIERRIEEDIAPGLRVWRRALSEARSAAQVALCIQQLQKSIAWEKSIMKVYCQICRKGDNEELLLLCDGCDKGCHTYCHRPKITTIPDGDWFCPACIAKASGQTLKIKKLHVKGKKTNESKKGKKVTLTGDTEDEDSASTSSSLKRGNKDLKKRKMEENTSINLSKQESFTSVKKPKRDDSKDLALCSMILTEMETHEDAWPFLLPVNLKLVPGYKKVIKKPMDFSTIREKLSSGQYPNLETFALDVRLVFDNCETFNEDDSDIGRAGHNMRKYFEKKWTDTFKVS
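Inhibition is scored as reduced AlphaScreen emission. The BAZ2B/b-H3(5-23)K14Ac complex (50 nM each) in PBS pH 7.4, 0.01% Tween-20 meets compound (up to 110 uM) for 30 min at RT before bead addition.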
G9a inh – G9a (human) methyltransferase inhibition. Q96KQ7. G9a H3K9 monomethylation, AlphaScreen, 2 h. Potency, µM (titrated, usually from 102 µM), for the others: top-dose activity, negative = inhibition, actives largely listed as inhibitors. 8.8% of 350,000 active. AID 504332; also: % is scaled to controls: 0 for no effect and ±100 for the full control effect; nearly all actives have a fitted effect of over 75% in size
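Chemiluminescent proximity detection of H3K9 monomethylation, read after 10 min bead incubation in the dark. Reaction: 20 nM G9a, 500 nM biotin-H3K9 peptide, 20 uM SAM cofactor, 2 h, room temperature, following 15 min enzyme-compound preincubation.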
GLS inhibitor – inhibitors of human glutaminase (GLS); AID 624170; GLS enzymatic activity, qHTS titration; 0.21% of 410,000 active; Potency, µM (titrated, usually from 45.5 µM), inactives show at the top dose activity change, negative = inhibition, usual class: inhibitors; also: % is scaled to controls: 0 for no effect and ±100 for the full control effect
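Assay buffer: 45 mM KH2PO4 pH 8.2, 0.02% Tween-20. hKGA acts on L-glutamine (1 mM solution added); product glutamate is reported by an oxidase/peroxidase Amplex Red coupling, with fluorescence taken at baseline and 30 min.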
Active calls of the source: *; ? = inconclusive; · = no result shown; ! = a repeat was not active; [ ] = dose if it differs, or a comment. Rows were chosen to be rich in hits. Some 10% of all compounds tested hit in one or more screens of this group. Calls follow the shape of the dose curve; as a rule, active = well fitted curve in the direction sought with a large enough effect; inconclusive = small, poorly fitted or top-dose-only effect, or another doubt; inactive = no such curve, though single readings can be large; an effect the other way counts as inactive or inconclusive. Potency is read from the fitted curve at half-maximal effect.

SMILES | HP1b binding inh | JMJD2A Tudor | BAZ2B inh | G9a inh | GLS inhibitor
O=[N+]([O-])c1cc2c(c(CSc3ncccn3)c1)OCOC2 | 11.1% | -22.7% | -37.1% | -2.1% | -8.6%
Oc1c(Cl)cc(Cl)cc1C=Nc1ccc(N2CCOCC2)cc1 | 32.3% | -2.7% | -21.4% | ? | ?
COc1ccc(C(=O)CN2C3=NCCCN3c3ccccc32)cc1OC | 10.2% | -12.2% | -5.9% | 44.7µM* | 5.4%
CCN(CC(=O)Nc1ccc(C(C)=O)cc1)CC(=O)Nc1ccc2c(c1)OCCO2 | ? | 0.316µM* | · | · | -10.7%
O=C1CC(N2CCSCC2)C(=O)N1c1ccc(F)cc1 (configuration not stated) | 11.9% | -5.2% | -3.2% | ? | 0.5%
Cc1ccc(OCC(=O)NC2CCCc3ccccc32)c(C)c1 (configuration not stated) | 64.0% | 32.1% | 1.8% | 21.6%[59 µM] | 6.5%
Cn1cccc1CC(=O)N/N=C/c1ccc(Cl)cc1 | 11.2% | -20.7% | ? | · | 1.2%
CCOC(=O)CSc1nc(N)c(C#N)c(-c2ccc(OCC)cc2)c1C#N | 20.0% | -10.4% | -4.2% | 44.7µM* | 3.3%
CC(=O)Nc1ccc(NC2=C/C(=N/S(=O)(=O)c3cccs3)c3ccccc3C2=O)cc1 | 50.1µM* | 50.1µM* | 3.55µM* | 44.7µM* | 0.7%
CCN1CCOC(=O)C1CC(=O)Nc1ccccc1C(F)(F)F (configuration not stated) | -16.8% | -34.3% | -39.2% | 2.24µM* | -2.4%
c1coc(Cn2c(SCc3nc4ccccc4[nH]3)nnc2-c2cnccn2)c1 | 38.9% | ? | -8.5% | 31.6µM* | 2.8%
CCOc1ccc2c(c1)C(C)=CC(C)(C)N2 | -7.1% | ? | 50.1µM* | 8.91µM*! | -6.8%
CC1Cc2cc(/C(O)=C3/C(=O)C(=O)N(Cc4ccncc4)C3c3ccc(N(C)C)cc3)ccc2O1 (configuration not stated) | 11.6% | ? | ? | 22.4µM* | 1.7%
NC(=S)N/N=C/c1ccc(C(F)(F)F)cc1 | 23.1% | -23.0% | -19.5% | 8.0%[59 µM] | 13.9%
C[C@H]1CN([C@@H](C)CO)C(=O)CCCn2nncc2CO[C@@H]1CN(C)Cc1ccc2c(c1)OCO2 | · | · | · | · | 3.2%
COc1ccc(CNCc2ccncc2)cc1OC | 62.1% | -7.9% | -7.2% | -8.5% | 2.9%
COc1ccc(S(=O)(=O)c2c(O)c3ccc(C(=O)Nc4cccc(F)c4)cc3[nH]c2=O)cc1 | 22.6% | -6.0% | ? | ? | 18.0%
Cc1ccc(Cn2ccnc2C(=O)Nc2ccccc2)cc1 | 35.3% | -11.1% | 15.5% | 48.3% | 1.9%
O=C1CSC(c2cccs2)N1c1ccccc1 (configuration not stated) | 24.7% | -8.4% | 9.7% | -1.9%[59 µM] | 0.0%
CC1CCCCN1c1ccc(N)cc1C(N)=O (configuration not stated) | 14.6% | -8.0% | -22.6% | ? | 2µM*
Cn1c(CCNC(=O)c2ccco2)nc2cc(NC(=O)c3ccccc3)ccc21 | 49.6% | -7.5% | ? | -36.2% | -5.1%
COCCCNC(=S)N1CCC(C(=O)c2ccc3c(c2)OCCO3)CC1 | 28.8% | -15.2% | ? | -5.5% | 16.0%
CCOc1ccccc1OCCCOc1ccc(C)cc1Br | 230.1% | 92.4% | 123.0% | · | 4.8%
CCCCCC(=O)NNC(=S)NC(=O)c1cccc([N+](=O)[O-])c1 | -17.6% | 35.5µM* | -32.8% | 7.94µM* | -0.3%
O=C(c1cccc(N2C(=O)C3C4C=CC(C4)C3C2=O)c1)N1CCCCCC1 (configuration not stated) | 19.4% | -1.2% | 1.6% | 1.26µM* | 6.5%
SMILES | HP1b binding inh | JMJD2A Tudor | BAZ2B inh | G9a inh | GLS inhibitor
COc1ccc(-c2nc3cccc(C)n3c2Nc2ccc(C)cc2)cc1 | -21.3% | 39.8µM* | · | · | ·
CCO[C@H]1OC(C(=O)NC2CC2)=C[C@@H](c2ccc(C(F)(F)F)cc2)[C@@H]1CCCO | 22.7% | -11.1% | -2.0% | -33.1%[59 µM] | 0.3%
COC(=O)c1ccc(C)c(NC(=O)c2ccc(Cn3cc([N+](=O)[O-])cn3)o2)c1 | 9.0% | -18.1% | -3.2% | 21.3%[59 µM] | 8.6%
Cc1c(C(=O)OCc2ccccc2)[nH]c2c1C(=O)CC(c1ccc(Cl)cc1)C2 (configuration not stated) | 40.1% | -1.7% | 0.5% | -0.7%[59 µM] | 2.4%
CCOc1ccc(C2C(C(=O)c3ccc(C)o3)=C(O)C(=O)N2CCN2CCOCC2)cc1OC (configuration not stated) | 38.7% | 28.2µM* | ? | 17.8µM* | 1.7%
CN(C)c1ccc(C(CNC(=O)c2ccccc2Br)c2c[nH]c3ccccc23)cc1 (configuration not stated) | 24.5% | -21.4% | 14.1µM* | 10µM* | -3.2%
CCCCNC(=S)NC(=O)c1ccc([N+](=O)[O-])cc1 | -30.0% | ? | 50.1µM* | · | 11.9%
S=C1SCN(CCc2ccccc2)CN1CCc1ccccc1 | · | · | · | · | 3.6%
CCOc1cc(Br)cc(/C=N/NC(=O)c2cccnc2)c1O | 59.0% | 39.8µM* | 28.2µM* | 21.4%[59 µM] | 2.7%
CC1=C(C#N)c2nc(N)c(C#N)c(C)c2/C1=C\c1ccc(OCC(=O)O)c(Cl)c1 | ? | 20µM* | 50.1µM* | 22.4µM* | 77.5%
Cc1onc(-c2ccccc2)c1NC(=O)N(CCC#N)Cc1cccs1 | 26.0% | -2.0% | -2.6% | -1.1% | 0.2%
Cc1c(NC(=O)C(C)Oc2ncnc3ccccc23)c(=O)n(-c2ccccc2)n1C (configuration not stated) | 27.0% | -6.8% | -3.5% | 15.2%[59 µM] | 1.1%
Cn1c(N)c(C(=O)CSc2nnc(NC3CCCCC3)s2)c(=O)n(C)c1=O | 18.4% | 3.7% | 1.3% | 50.1µM* | 0.3%
Cc1ccccc1C(=O)N(Cc1ccc(N(C)C)cc1)Cc1ccco1 | ? | 44.7µM* | 35.5µM* | 12.6µM* | 10.4%
Cc1ccc(-c2nc(SC(C)C(=O)c3c(N)n(C)c(=O)n(C)c3=O)n[nH]2)cc1 (configuration not stated) | 23.4% | -9.6% | 12.3% | 44.7µM* | 1.3%
COC(=O)/C(C#N)=C/c1c(N2CCN(c3ccccc3)CC2)nc2ccccn2c1=O | -20.3% | ? | ? | 79.4µM* | 8.9%
O=C1C=CC2=C3c4cc(O)c(O)cc4CC3(O)COC2=C1O (configuration not stated) | ? | 3.16µM* | · | · | ?
COc1ccc(C(CC(=O)O)NS(=O)(=O)c2ccc3c(c2)N(C(C)=O)CC(C)O3)cc1 (configuration not stated) | 20.0% | -22.6% | -7.3%[57.1 µM] | 8.4% | 13.1%
CN(C)CCCN=c1cc(-c2ccccc2)oc2ccc(Cl)cc12 | 13.2% | -25.7% | ? | 56.2µM* | -5.0%
